For 11 molecules, growth results are on record in PubChem BioAssay (NCI).

Compounds without any hit were thinned out: in the full panel of roughly 83,000, 20% have a hit.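 Assay: single dose, 48 h. Readout: percent growth (0 = no net growth; negative = cell death). Active: <10.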 Values without a mark were called inactive. Activity calls are given as the source filed them.

The subject of the test is HL-60(TB) leukemia. Description: NCI-60 one-dose screen, 48 h (100 = growth as untreated, 0 = no growth, -100 = all killed). Particulars: 10 µM unless noted.
In the case of `CCCCCCCN(CCCCCCC)C(=N)c1ccnc2ccccc12`, the growth is -64.4% (active).

For `CCCCCCCCCCCCCC[n+]1ccc(C(N)=O)cc1`, the growth was -50.6% (active).

Consider `O=[N+]([O-])c1cccc(/C=N\Nc2ccccc2)c1`, for which the growth is 20.1%.

As for `Cc1c(N2CN3C[C@H](C)N4CN(c5c(C)n(C)n(-c6ccccc6)c5=O)CN5C[C@@H](C)N(C2)C3C54)c(=O)n(-c2ccccc2)n1C` (stereo partly specified), the growth was -14.5% (active).

For the molecule `C[N+]1=C(/C=C/c2ccc(I)cc2)C(C)(C)c2ccccc21`, the growth was 39.4%.

As for `Cc1ccc(Nc2cccc3ccccc23)cc1`, the growth is 96.2%.

Turning to `C=C(C)[C@@H]1C/C=C(/C=O)CC[C@@H]2O[C@@]2(C)CC/C=C(\C)CC1`, the growth was 162%.

For the molecule `Cc1cccc(N2CCC(=O)NC2=S)c1`, the growth is 98.6%.

On to `C#CCN(Cc1ccc2nc(N)[nH]c(=O)c2c1)c1ccc(C(=O)NC(CCC(=O)O)C(=O)O)cc1` (stereo unspecified), for which the growth was 43.6%.

Regarding `C=C(Cl)COC(=O)C(C)(C)O`, the growth was 103%.

`CCCCCCCCCCCC1=NCCCN1CCCC`: the growth was 104%.
